G9a block: G9a (human) methyltransferase inhibition; AID 504332; 350,000 tested, 8.8% active; Potency, µM (titrated, usually from 102 µM), usual class: inhibitors; G9a H3K9 monomethylation, AlphaScreen, 2 h; Q96KQ7; also: nearly all actives have a fitted effect of over 75% in size
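Compounds were preincubated with 20 nM G9a for 15 min, after which biotinylated H3K9 peptide (500 nM) and SAM (20 uM) started a 2 h room-temperature reaction. Monomethylated product was quantified by antibody-based AlphaScreen chemiluminescence.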
HP1b chromo inh: HP1-beta chromodomain-methylated histone interaction inhibition. AlphaScreen HP1-beta / biotin-H3K9me3 peptide binding. Potency, µM (titrated, usually from 114 µM), usual class: inhibitors. 390,000 tested, 0.56% active. AID 540317; also: nearly all actives have a fitted effect of over 70% in size
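HP1-beta protein (50 nM final) preincubated 30 min at room temperature with biotinylated H3(1-18)K9me3 peptide (50 nM) in PBS pH 7.4, 0.01% Tween-20, then compound added for 30 min. AlphaScreen streptavidin donor/nickel chelate acceptor beads (10 ug/mL final), 30 min dark, luminescence read.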
CtBP-E1A blk: inhibitors of CtBP/E1A interaction; 340,000 tested, 0.49% active; activity change, % (no concentration beside the values); AlphaScreen GST-E1A/His-CtBP binding, 1536-well; stronger effect = lower value; in the data active = activity change below about -65%; inconclusive = mostly about -30% to -63%
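AlphaScreen with 125 nM GST-E1A and 125 nM His-CtBP (5X stocks) in Tris pH 8.0, 300 mM NaCl, BSA, Tween 20, TCEP. Compounds preincubated 2 h at 37 deg C, then glutathione donor/nickel acceptor beads added for 1 h at 37 deg C in dark.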
BAZ2B inh: blocks human BAZ2B; 360,000 tested, 4.4% active; Q9UIF8; Potency, µM (doses to about 114 µM), actives largely listed as inhibitors; AlphaScreen BAZ2B-H3K14Ac peptide displacement; also: nearly all actives have a fitted effect of over 60% in size
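In this displacement format the biotinylated H3(5-23) peptide acetylated at Lys14 serves as ligand at 50 nM, with BAZ2B at 50 nM in PBS pH 7.4 containing 0.01% Tween-20. Donor and acceptor beads are 10 ug/mL final.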
Six1-Eya2 blk: Six1/Eya2 interaction inhibition; AlphaScreen GST-Six1/His-Eya2 binding, biochemical; stronger effect = lower value; AID 651725; Q15475+O00167; activity change, % (no concentration beside the values); 360,000 tested, 0.56% active; in the data active = activity change below about -65%; inconclusive = mostly about -30% to -63%
Target sequence (O00167 whole entry, looked up): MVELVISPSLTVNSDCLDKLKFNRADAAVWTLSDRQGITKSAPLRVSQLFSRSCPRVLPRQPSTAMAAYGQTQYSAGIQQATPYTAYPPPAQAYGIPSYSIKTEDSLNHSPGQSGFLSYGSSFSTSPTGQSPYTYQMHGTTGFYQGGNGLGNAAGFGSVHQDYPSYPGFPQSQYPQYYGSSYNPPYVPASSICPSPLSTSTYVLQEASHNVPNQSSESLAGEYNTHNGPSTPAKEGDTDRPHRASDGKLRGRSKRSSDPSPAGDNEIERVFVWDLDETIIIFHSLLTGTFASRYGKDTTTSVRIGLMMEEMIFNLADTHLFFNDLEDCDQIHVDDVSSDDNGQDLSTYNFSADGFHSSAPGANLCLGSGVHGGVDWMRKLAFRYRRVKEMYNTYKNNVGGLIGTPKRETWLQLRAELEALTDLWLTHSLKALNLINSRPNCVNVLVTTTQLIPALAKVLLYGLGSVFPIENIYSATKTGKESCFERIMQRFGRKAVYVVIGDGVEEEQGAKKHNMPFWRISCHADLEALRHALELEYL
Target sequence (Q15475 whole entry, looked up): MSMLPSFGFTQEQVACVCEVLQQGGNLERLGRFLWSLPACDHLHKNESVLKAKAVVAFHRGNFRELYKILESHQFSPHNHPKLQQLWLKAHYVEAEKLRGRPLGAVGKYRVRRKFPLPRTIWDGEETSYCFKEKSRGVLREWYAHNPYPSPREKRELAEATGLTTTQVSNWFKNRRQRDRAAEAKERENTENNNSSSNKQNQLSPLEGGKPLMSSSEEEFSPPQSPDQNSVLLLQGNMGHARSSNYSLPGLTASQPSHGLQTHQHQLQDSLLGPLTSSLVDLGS
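Compounds are tested against tagged Six1 and Eya2 proteins bridged by glutathione donor and nickel acceptor beads; after a one-hour incubation at 37 °C without light, AlphaScreen emission is recorded.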
JMJD2A Tudor: blocks the human JMJD2A Tudor domain; AlphaScreen JMJD2A-Tudor / H3K4me3 peptide binding; O75164; Potency, µM (doses to about 114 µM), usual class: inhibitors; 390,000 tested, 4.4% active; also: nearly all actives have a fitted effect of over 50% in size
Each line names hits and unclear results; the compound was inactive in the other large screens. In the library only some 10% were active in any assay of this set; here they are far more common. Unless noted, calls follow the shape of the dose curve; as a rule, active = well fitted inhibition curve with a large enough effect; inconclusive = small, poorly fitted or top-dose-only effect; inactive = no such curve, though single readings can be large or run the other way.

COc1ccc(Cl)cc1-n1cc(-c2ccccc2)nc1SCC(=O)Nc1ccc(C)cc1	G9a block inconclusive, BAZ2B inh inconclusive, JMJD2A Tudor inconclusive (no result: CtBP-E1A blk, Six1-Eya2 blk)
Cc1csc2nc(COC(=O)c3ccccc3NC(=O)c3ccc(C(C)(C)C)cc3)cc(=O)n12	none (no result: CtBP-E1A blk, Six1-Eya2 blk)
Cc1ccc(Cl)cc1N1CCN(CCCNc2ncnc3onc(-c4ccc(F)cc4)c23)CC1	G9a block inconclusive (no result: CtBP-E1A blk, Six1-Eya2 blk)
COc1cccc(C(=O)Nc2c3c(nn2-c2ccc(Cl)cc2)CS(=O)(=O)C3)c1	none (no result: CtBP-E1A blk, Six1-Eya2 blk)
CCc1nn(CC(=O)NC(C)CCc2ccccc2)c(=O)c2cc3occc3n12 (centres undefined)	JMJD2A Tudor 44.7µM
O=c1[nH]c2ccc(Cl)cc2c(-c2ccccc2)c1CN1CCOCC1	G9a block 35.5µM, CtBP-E1A blk -81.3, Six1-Eya2 blk -73.1, JMJD2A Tudor inconclusive
COCCNC(=O)CSc1cc(-c2ccccc2)c2ccc(OC)cc2n1	G9a block 22µM
CC(C)N1CCN(S(=O)(=O)c2ccccc2)CC1	G9a block 22µM, HP1b chromo inh inconclusive, BAZ2B inh inconclusive, JMJD2A Tudor 28µM
CCCCc1n[nH]c(=S)n1Cc1ccc(C)cc1	G9a block 1.8µM, JMJD2A Tudor 14µM
CCN(C(=O)COC(=O)/C=C/c1ccc(C)o1)c1c(N)n(Cc2ccccc2)c(=O)[nH]c1=O	G9a block 11µM, HP1b chromo inh inconclusive, JMJD2A Tudor 79µM
O=C(NCC(c1ccco1)S(=O)(=O)c1ccc(Cl)cc1)c1ccccc1F (centres undefined)	none (no result: CtBP-E1A blk, Six1-Eya2 blk)
CCCCC(=O)Nc1ccc(C(=O)NNC(=O)c2ccco2)cc1	none
COC/C=C/C1=CC2=CC(=O)C(C)(OC(=O)c3cnc4ccccc4n3)C(=O)C2=CN1c1ccccc1 (centres undefined)	JMJD2A Tudor inconclusive
CCOc1cc(/C=N/Nc2cccc(C(=O)O)c2)ccc1OC(=O)c1ccccc1	G9a block 10µM, HP1b chromo inh inconclusive, BAZ2B inh inconclusive, JMJD2A Tudor inconclusive
COc1ccc(Cn2c(=O)n(-c3ccc(OC)cc3)c(=O)c3c2c2cc(OC)ccc2n3C)cc1	none (no result: CtBP-E1A blk, Six1-Eya2 blk)
C[C@H]1COc2cc(N3CCC[C@H]3CO)ccc2S(=O)(=O)N1	none (no result: G9a block, HP1b chromo inh, BAZ2B inh, JMJD2A Tudor)
Cc1cc(Nc2ccc3c(c2)OCCO3)c2ccccc2n1	G9a block inconclusive
CC(=O)c1cccc(NCC(=O)c2ccc(C)c([N+](=O)[O-])c2)c1	G9a block 35µM
CC(C(=O)Nc1ncc([N+](=O)[O-])s1)N1C(=O)c2ccccc2S1(=O)=O (centres undefined)	G9a block 11µM, JMJD2A Tudor 20µM
Cc1ccc(C2C(C(=O)c3ccco3)=C(O)C(=O)N2c2ncccn2)cc1 (centres undefined)	none
CS(=O)(=O)c1ccc(C(=O)OCc2nnc(-c3ccc(Cl)cc3)o2)cc1[N+](=O)[O-]	G9a block inconclusive, BAZ2B inh inconclusive
CCOC(=O)c1c(-c2ccccc2)oc2ccc(N(C(C)=O)S(=O)(=O)c3ccc(C)cc3)cc12	none (no result: CtBP-E1A blk, Six1-Eya2 blk)
CCc1cc2cc(C)cc(C)c2[nH]c1=S	G9a block 1.4µM, BAZ2B inh inconclusive, JMJD2A Tudor 8.9µM
O=[N+]([O-])c1cccc(-c2nnc3ccc4ccccc4n23)c1	G9a block 14.1µM, BAZ2B inh inconclusive, JMJD2A Tudor inconclusive
CC(=O)N1N=C(c2ccc(NS(=O)(=O)c3ccccc3)cc2)CC1c1ccco1 (centres undefined)	BAZ2B inh inconclusive, JMJD2A Tudor inconclusive
O=c1[nH]c2ccc(NC(=S)Nc3ccc(Cl)cc3Cl)cc2[nH]1	none
CCN=C1SC(CC(=O)Nc2ccc3c(c2)OCO3)C(=O)N1CC (centres undefined)	none (no result: G9a block)
O=C(CNC(=O)c1ccc(Br)o1)Nc1ncccc1O	G9a block 28µM, CtBP-E1A blk inconclusive, BAZ2B inh 79µM, JMJD2A Tudor inconclusive
CC(=O)Nc1cccc(/C(C)=N\NC(=O)c2ccc(Cn3nc([N+](=O)[O-])c(Cl)c3C)o2)c1	JMJD2A Tudor 50µM
Cc1ccc(Nc2nc(C(=O)N3CCC(C(=O)N4CCN(C)CC4)CC3)cs2)cc1	G9a block 50µM, JMJD2A Tudor inconclusive
CC[C@H](C)[C@H]1CNC(=S)N1CC1CCN(CCCC2CCCC2)CC1	none (no result: G9a block, BAZ2B inh)
c1ccc(-n2nnnc2SCc2cn3cccnc3n2)cc1	none
Cn1cnnc1SCC(=O)Nc1sc2c(c1C#N)CCCCC2	G9a block 13µM
Cc1c(Cl)c([N+](=O)[O-])nn1CC(=O)N1CCc2ccccc2C1	none
Cc1nnc(NC(=O)C23CC4CC(C)(CC(C)(C4)C2)C3)s1	none (no result: G9a block, BAZ2B inh)
CCOC(=O)N1CCN(C(=O)CNC2CCCCCCC2)CC1	G9a block 31.6µM, BAZ2B inh 50.1µM, JMJD2A Tudor 31.6µM (no result: CtBP-E1A blk)
Cc1cccc2cc(CN(Cc3cccnc3)C(=S)NCCCN(C)C)c(=O)[nH]c12	G9a block inconclusive, BAZ2B inh inconclusive, JMJD2A Tudor 13µM
Cc1ccc(C)c(S(=O)(=O)c2nnn3c2nc(Nc2ccc(F)c(Cl)c2)c2sccc23)c1	none (no result: CtBP-E1A blk, Six1-Eya2 blk)
c1ccc(Cn2ncc3c(NCc4ccco4)ncnc32)cc1	G9a block 45µM, BAZ2B inh 79µM, JMJD2A Tudor inconclusive
Cc1ccc(/C=N/n2c(-c3ccncc3)n[nH]c2=S)s1	JMJD2A Tudor 3.55µM (no result: G9a block)
COc1ccc(N2CCN(C(=O)C(C)n3c(=O)cc(C(F)(F)F)c4c(C)nn(C)c43)CC2)cc1 (centres undefined)	G9a block 10µM, HP1b chromo inh inconclusive, BAZ2B inh 35µM (no result: CtBP-E1A blk, Six1-Eya2 blk)
CC(CC(=O)O)Nc1ccccc1O (centres undefined)	G9a block 2µM, BAZ2B inh 45µM, JMJD2A Tudor 0.1µM
CSc1nc(=O)n2cccc(C)c2n1	none
COc1ccccc1C(=O)NC(=S)N1CCc2ccccc21	G9a block 45µM, JMJD2A Tudor inconclusive (no result: CtBP-E1A blk)
Cc1cc(=O)oc(C)c1C(=O)N[C@@H](Cc1ccccc1)C(=O)O	none (no result: CtBP-E1A blk)
C/C=C/c1ccc(OCCCNC(C)CC)c(OC)c1 (centres undefined)	G9a block inconclusive, BAZ2B inh 31.6µM, JMJD2A Tudor 1.78µM
COc1ccc(OC)c(S(=O)(=O)N(C(C)=O)c2ccc3oc(=O)sc3c2)c1	G9a block 35µM
CCOc1ccccc1/C=N/n1c(C)nc2ccccc2c1=O	none
CCOc1ccccc1NC(=O)Cn1c(=O)n(-c2ccc(C)c(C)c2)c(=O)c2oc3ccccc3c21	none (no result: CtBP-E1A blk, Six1-Eya2 blk)
COc1cc2c3nnc(-c4ccc(F)cc4)c-3cn(Cc3ccc(F)cc3)c2cc1OC	G9a block 50.1µM
COC(=O)C1=C(C)N(c2cccc(C)c2)C(=O)/C1=C\c1cccs1	G9a block 11µM, HP1b chromo inh inconclusive, BAZ2B inh 10µM, JMJD2A Tudor inconclusive
Cc1c(NC(=O)CSc2ccc3c(c2)OCCO3)c(=O)n(-c2ccccc2)n1C	HP1b chromo inh inconclusive, JMJD2A Tudor 50µM
O=[S+]([O-])(c1ccc(N2CCOCC2)nc1)N1CCN([S+](=O)([O-])c2c(F)cccc2F)CC1	none (no result: G9a block, HP1b chromo inh, CtBP-E1A blk, BAZ2B inh, Six1-Eya2 blk)
COC(=O)Cn1c2c(c3cc(C)ccc31)CCCC2	G9a block inconclusive

Screening results from PubChem.
